We go through twelve compounds from the supplement of paper PMC13380429.

In this experiment the test system is Vero E6 infected with SARS-CoV-2. The experiment in a line: SARS-CoV-2 infection rate relative to infected DMSO; higher = more infection, active = 60 or less. The conditions noted are these: 24 h.
On to `CC(C)(C)OC(=O)N[C@H]1CCCCC/C=C\[C@@H]2C[C@@]2(C(=O)NS(=O)(=O)C2CC2)NC(=O)[C@@H]2C[C@@H](OC(=O)N3Cc4cccc(F)c4C3)CN2C1=O` [danoprevir] (10 µM), for which the SARS-CoV-2 infection rate is 114% (inactive). Consider `Cc1cccc(-c2[nH]c(C(C)(C)C)nc2-c2ccc3c(c2)OCO3)n1` (10 µM), for which the SARS-CoV-2 infection rate is 115% (inactive).

For `O=C1NC(=O)[C@@H](c2cn3c4c(cccc24)CCC3)[C@@H]1c1c[nH]c2ccccc12` [tivantinib] (10 µM), the SARS-CoV-2 infection rate is 107% (inactive). With `Cc1c(-c2ccc(-c3ccccc3F)cc2)nc2ccc(F)cc2c1C(=O)O` [brequinar] (10 µM) the figure was 95% (inactive); with `CC(=O)N[C@@H](CCC(N)=O)C(=O)O` [aceglutamide] (10 µM), 105% (inactive); with `CCOC(=O)c1cnc2c(cnn2CC)c1NN=C(C)C` [etazolate] (10 µM), 100% (inactive). For `N=C(N)NCCCC[C@@H]1NC(=O)CCSSC[C@@H](C(N)=O)NC(=O)[C@@H]2CCCN2C(=O)[C@H](Cc2c[nH]c3ccccc23)NC(=O)[C@H](CC(=O)O)NC(=O)CNC1=O` [eptifibatide] (10 µM), the SARS-CoV-2 infection rate was 118% (inactive). As for `COc1ccc(/C=C/C(=O)/C=C(O)/C=C/c2ccc(OC)c(OC)c2)cc1OC` (10 µM), the SARS-CoV-2 infection rate was 80.5% (inactive). Under `CN1CCCN=C1/C=C/c1cccs1` [pyrantel-pamoate] (10 µM) stands 93.5% (inactive); under `CNCCCCOc1ccccc1Cc1ccccc1` [bifemelane] (10 µM), 65% (inactive); under `CC(C(=O)O)c1ccc(C(=O)c2cccs2)cc1` (configuration not stated) [suprofen] (10 µM), 108% (inactive). With `O=S(=O)(F)Cc1ccccc1` [phenylmethylsulfonyl-fluoride] (10 µM) the figure was 95% (inactive).
